# Source: PubChem BioAssay
# AmpC inh no detg: inhibitors of E. coli AmpC beta-lactamase without detergent. AmpC nitrocefin hydrolysis, absorbance 480 nm, 0.0001% Triton. actives 0.52% (n = 330,000). AID 485341. Potency, µM (titrated, usually from 57.1 µM), hits mostly inhibitors; further: nearly all actives have a fitted effect of over 20% in size
# Target sequence (P00811 whole entry, looked up): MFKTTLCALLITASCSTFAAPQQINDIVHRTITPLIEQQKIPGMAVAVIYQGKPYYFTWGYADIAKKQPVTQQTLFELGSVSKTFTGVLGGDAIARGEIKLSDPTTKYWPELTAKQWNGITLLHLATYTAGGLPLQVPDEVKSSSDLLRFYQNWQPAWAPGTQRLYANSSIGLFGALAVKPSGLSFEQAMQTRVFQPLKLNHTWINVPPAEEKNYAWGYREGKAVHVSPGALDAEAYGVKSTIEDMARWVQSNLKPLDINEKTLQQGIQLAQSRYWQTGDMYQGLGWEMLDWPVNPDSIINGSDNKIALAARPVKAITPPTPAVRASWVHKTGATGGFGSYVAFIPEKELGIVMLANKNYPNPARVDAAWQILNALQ
#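 20 mM phosphate pH 7.0 + 0.01% (detergent screen) or 0.0001% Triton X-100; 5.3 nM AmpC reagent; cpd preinc 15 min RT; nitrocefin (800 uM stock) to start; A480 q20 s × 4 min; Activity was normalised to no-enzyme and no-compound control wells.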
# AmpC inh detg: AmpC beta-lactamase inhibition with detergent present; P00811; AmpC hydrolysis of nitrocefin, absorbance 480 nm, 0.01% Triton; Potency, µM (doses to about 114 µM), actives largely listed as inhibitors; actives 0.041% (n = 370,000); further: nearly all actives have a fitted effect of over 25% in size
#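 20 mM phosphate pH 7.0 + 0.01% (detergent screen) or 0.0001% Triton X-100; 5.3 nM AmpC reagent; cpd preinc 15 min RT; nitrocefin (800 uM stock) to start; A480 q20 s × 4 min; Activity was normalised to no-enzyme and no-compound control wells.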
# AMA1-RON2 inh: AMA1-RON2 (P. falciparum) interaction inhibition | AlphaScreen AMA1-biotinylated RON2 peptide binding | Potency, µM (series often up to 58.2 µM), most hits filed as inhibitors | actives 0.2% (n = 360,000) | AID 720542; further: nearly all actives have a fitted effect of over 45% in size
#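 AMA1 (3D7) with his tag at 25 nM final met compounds first, then biotinylated RON2 peptide at 25 nM; detection used donor plus acceptor beads, 10 µg/mL apiece, read by AlphaScreen after 30 min at room temperature.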
# Sm TGR inh: blocks Schistosoma mansoni thioredoxin glutathione reductase; Potency, µM (doses to about 114 µM), most hits filed as inhibitors; Q962Y6; purified TGR, DTNB reduction, TNB absorbance 405 nm; actives 3% (n = 360,000); further: nearly all actives have a fitted effect of over 60% in size
#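 TGR 20 nM + NADPH 100 uM (dispensed conc.), cpd preinc 15 min RT; start with NADPH (500 uM addition) then DTNB (15 mM addition). Kinetic TNB absorbance, 405 nm filter. Four-parameter Hill fit across titration.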
# RE007 growth inh: less growth of the S. pombe RE007 Vpr strain; S. pombe RE007 Vpr strain, BacTiter-Glo ATP luminescence, 24 h; Potency, µM (highest dose often 92.2 µM), most hits filed as inhibitors; actives 0.21% (n = 360,000); active means well fitted falling curve with a large enough effect; inconclusive means small, poorly fitted or top-dose-only effect; inactive means no such curve, though single readings can be large or run the other way; further: nearly all actives have a fitted effect of over 50% in size
#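 Fission yeast RE007 carrying one integrated HIV-1 vpr copy, seeded at OD 0.01 in PMG+AL medium with 23 nL pinned compound. Grown 24 h at 30 degrees; viability read by BacTiter-Glo luminescence after 5 min.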
# A number is an active result; . = inactive; ? = inconclusive; / = no result given; [ ] = dose if it differs, or a comment. Shown are actives, neighbours in structure and some others; about 3.2% of the full set was active somewhere. Unless noted, the call rests on the fitted dose curve; in most records, active means well fitted curve in the direction sought with a large enough effect; inconclusive means small, poorly fitted or top-dose-only effect, or another doubt; inactive means no such curve, though single readings can be large; an effect the other way counts as inactive or inconclusive.
SMILES,AmpC inh no detg,AmpC inh detg,AMA1-RON2 inh,Sm TGR inh,RE007 growth inh
COc1ccc(-c2nc3ccccc3c(=O)n2CCN2CCOCC2)cc1,.,.,.,.,.
Cc1ccc(CN(C)c2nc(-c3cccnc3)nc3ccccc23)o1,.,.,.,40µM,.
COc1ccc(NC(=O)CN(C)C(=O)c2cccc(S(=O)(=O)N3CCN(Cc4ccccc4)CC3)c2)cc1,.,.,.,.,.
CC(C)c1ccc(N(C(=O)c2snc(C(N)=O)c2N)C(C(=O)NCC2CCCO2)c2ccc(N(C)C)cc2)cc1 (centres undefined),.,.,14µM,.,.
Cc1cccc(CCNC(=O)CCc2c(C)nc3c4c(C)cc(C)nc4nn3c2C)c1,/,.,/,.,/
COc1ccc(S(=O)(=O)NCC(c2ccc(N(C)C)cc2)N2CCc3ccccc32)cc1F (centres undefined),/,.,/,.,/
Cc1cccc(OCC(=O)N(Cc2cccs2)c2ccc(Cl)cc2)c1C,/,.,/,.,/
CCn1c(O)c(/C=C/C=C/C=Nc2ccccc2)sc1=S,.,.,.,/,.
CCOC(=O)c1ccc(S(=O)(=O)N2CCN(C3CCCC3)CC2)cc1,.,.,.,12.6µM,.
O=C(Nc1nc2ccccc2s1)c1cnccn1,.,.,.,.,.
O=C(NCCc1ccccc1Cl)c1ccc2c(=O)n(-c3ccccc3)c(=O)[nH]c2c1,/,.,/,.,/
O=C(Nc1ccc(S(=O)(=O)N2CCOCC2)cc1)c1ccc([N+](=O)[O-])o1,.,.,.,28µM,?
CN1CCN(Cc2c(F)cccc2Cl)CC1,.,.,14.1µM,.,.
CCOC(=O)C1=C(C)NC(=O)/C1=C\N(C)C,.,.,.,20µM,.
Cc1ccc(Cn2c(C)c3cnn(CC(=O)O)c(=O)c3c2C)cc1,/,.,/,.,/
O=C(O)C1=C[C@H](c2ccc(Br)cc2)C[C@H](OCc2ccc(CO)cc2)O1,.,.,.,32µM,.
Cc1ccc(CC(=O)Nc2c(C(=O)N3CCN(c4ccccc4F)CC3)oc3ccccc23)cc1,/,.,/,45µM,/
O=C(NCCC(=O)N1CCN(c2ccccc2F)CC1)c1ccco1,.,.,.,.,.
COc1ccc(NC(=O)CN(C)CC(=O)Nc2sc3c(c2C(N)=O)CCC3)cc1,.,.,.,50µM,.
COC(=O)C1=C(C)NC(=O)/C1=C\c1cc(C)n(-c2ccccc2)c1C,.,.,.,28.2µM,?
O=C1NC(=O)N(Cc2ccccc2Cl)C(=O)/C1=C/N1CCOCC1,.,?,.,3.5µM,.
CC(C)N(Cc1ccccc1)S(=O)(=O)c1ccc(N2CCCCS2(=O)=O)cc1,/,.,/,.,/
COc1ccc(CCNC(=S)NC(=O)c2ccc(Br)cc2)cc1OC,.,.,.,?,.
O=c1c(Cl)c(Cl)cnn1Cc1ccccc1Cl,.,.,.,13µM,.
O=C1C=CC(=O)N1c1ccc(Sc2ccc([N+](=O)[O-])cc2)cc1,.,.,/,3.2µM,/
SMILES,AmpC inh no detg,AmpC inh detg,AMA1-RON2 inh,Sm TGR inh,RE007 growth inh
CC(C)CN1CCN(C(=O)CCc2nnc(Cc3c[nH]c4ccccc34)o2)[C@@H](C)C1=O,.,.,.,20µM,.
Cc1ccc(C(=O)OCC(=O)c2c[nH]c3ccccc23)cc1,.,.,.,.,.
CCN1C(=O)CC(N2CCOCC2)C1=O (centres undefined),.,.,.,.,.
COc1ccccc1C(=O)OCc1cc(=O)n2nc(C(C)C)sc2n1,/,.,/,.,/
Cc1ccc(N2C(=O)[C@@H]3C(c4cccnc4)=NO[C@@H]3C2=O)cc1,.,.,.,7.9µM,?
O=C(NCCc1ccccc1)c1ccc(Cn2c(SCc3cccc(F)c3)nc3cccnc32)cc1,.,.,/,.,/
CC1(C)Cc2nc3sc4c(=O)n(CC(=O)NCc5ccco5)cnc4c3cc2CO1,.,?,.,35µM,.
CC1(C)CC(=O)C(CC2=C(O)CC(C)(C)CC2=O)C(=O)C1,.,.,.,.[11.4 µM],.
O=c1[nH]c2ccc(Cl)cc2c(-c2ccccc2)c1SC(=S)N1CCCCC1,10µM,.,.,.,.
O=C(Nc1ccc(Cl)c(Cl)c1)N1CCC(c2ccccc2)C1 (centres undefined),/,.,/,.,/
O=C(Nc1ccc(-c2nc3ncccc3o2)cc1)c1ccc(Br)o1,.,.,.,?,.
O=C(O)c1ccc(N=Nc2c(O)ccc3ncccc23)cc1,.,.,6.3µM,.,.
COc1cccc(CN2CCNC(=O)C2CC(=O)NC2CCCCC2)c1OC (centres undefined),.,.,.,45µM,.
